Source: PubChem BioAssay
Fluor 339 460 = intrinsic fluorescence of library compounds, ex339/em460 – biochemical, MLSMR library, data from DPM-DC assay, artefact control, profiling panel | AID 709 | fluorescence fold increase at 10 µM | compound autofluorescence, ex339/em460 nm, NADH buffer; stronger effect = higher value; 1 = no-compound wells, NADH background | 65,000 compounds, 5.5% hits;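 active means at 10 µM, mean starting fluorescence two-fold or more over control wells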;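 further: signal is the first read of a kinetic run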
Abs 340nm = compounds absorbing at 340 nm; compound absorbance at 340 nm, fold over control; fold change at 10 µM; 65,000 tested, under 10 active; AID 708;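 active means at 10 µM dose, initial 340 nm absorbance at least 2 fold that of control wells; inactive means change under 2 fold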;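 further: initial absorbance extrapolated from kinetic A340 decline of NADH oxidation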
MK inhibit = blocks S. pneumoniae mevalonate kinase; 65,000 compounds, 0.48% hits; inhibition, % at 10 µM; purified MK, PK/LDH-coupled NADH absorbance 340 nm;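 active means ranked among the strongest by inhibition in the single 10 µM screen, a fixed top-ranked set picked for dose follow-up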
PMK inhibit = blocks S. pneumoniae phosphomevalonate kinase; inhibition, % at 10 µM; 65,000 compounds, 0.49% hits; AID 539; purified PMK, PK/LDH-coupled NADH absorbance 340 nm;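 active means top-ranked compounds by inhibition in the single 10 µM screen, taking a fixed number of the strongest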;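 further: 0% = full reaction with DMSO carrier and 100% = background rate without enzyme reaction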
NADH coupling = inhibitors of enzymes used to reach an NAD/NADH endpoint. 65,000 compounds, 0.02% hits. AID 774. IC50, µM (top dose mostly 10 µM), for inactives: top-dose inhibition. coupled PK/LDH NADH assays, four targets;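 active means single-dose screening hits from any of four coupled enzyme assays that gave an IC50 when retested across doses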;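 further: the DPM-DC format reads NADH fluorescence rather than 340 nm absorbance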
DPM-DC inhibit = inhibitors of Streptococcus pneumoniae diphosphomevalonate decarboxylase; purified DPM-DC, PK/LDH coupled NADH fluorescence; calls only at 10 µM; 65,000 compounds, 0.49% hits; AID 556;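 active means the 320 compounds with the highest percent inhibition in the single-dose primary screen, excluding strongly autofluorescent ones, cut at about 32% in these data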;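 further: kinetic rate of NADH fluorescence loss reporting ADP formed by the decarboxylase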
* marks the source's active call; other numbers are inactive results; i = inactive; . = no result shown; + = active, no number. An excerpt weighted towards active compounds, which were near 6.5% of everything screened.

SMILES	Fluor 339 460	Abs 340nm	MK inhibit	PMK inhibit	NADH coupling	DPM-DC inhibit
NC(=O)C1(N2CCCCC2)CCN(C(=O)CCCn2c(=O)[nH]c3ccsc3c2=O)CC1	0.98	1	8	5	4%	i
COC(=O)C1=CN(C)C=C(C(=O)OC)C1c1ccccc1Cl	3.9*	1.1	11	5	8%	.
Cc1ccc(S(=O)(=O)Nc2nc3ccccc3nc2NCc2ccco2)cc1C	2.1*	1.1	6	11	10%	i
Cc1ccc(C2C=C(c3ccc4c(c3)OCO4)Nc3ncnn32)cc1 (stereo unspecified)	3*	1.1	0	5	8%	i
Cc1ccc(S(=O)(=O)n2nc(-c3ccco3)nc2SCc2ccccc2)cc1	1.1	1.1	5	0	2%	i
O=C(CN1C(=O)c2ccccc2C1=O)OCN1C(=O)c2ccccc2C1=O	1.1	0.93	0	12	4%	i
CCN=C(NCC)SC1CC(=O)N(c2cccc(OCC)c2)C1=O (stereo unspecified)	1.1	0.99	4	0	1%	i
CCc1ccccc1NC(=O)c1cnc2scc(C)n2c1=O	1.1	1.2	1	9	5%	i
COC(=O)c1sc2cnccc2c1N	5.1*	1	1	12	7%	.
Cc1ccc(C(=O)Nc2sc3c(c2C(=O)O)CCCCC3)o1	1.1	1.2	0	14	7%	i
COCCNC(=O)c1c(N)n(CCC2=CCCCC2)c2nc3ccccc3nc12	2.5*	1	16	3	2%	.
Cc1cccn2c(=O)c3cc(C(N)=S)c(=N)n(CCCOC(C)C)c3nc12	2*	1	0	2	2%	i
CCC(C)(C)NC(=O)C(OC(=O)c1cc2sccc2n1C)c1ccc(OC)cc1 (stereo unspecified)	1	1.1	0	0	0%	i
CCc1nnc(NC(=O)CSc2nnc(CNc3ccc(F)cc3)n2C2CCCCC2)s1	1.1	0.99	1	9	3%	i
CCCCOCCCNC(=O)CN1C(=O)c2ccccc2C1=O	1.1	1	8	2	3%	i
O=c1c2cc3c(cc2[nH]c(=S)n1CCN1CCOCC1)OCO3	1.1	1.1	3	12	5%	i
CCOc1ccc(-c2nc(-c3ccccc3C)no2)cc1	1.1	1.1	0	0	0%	i
CCOc1ccccc1NC(=O)C1=C(C)NC(=O)NC1c1cccc(OC)c1OC (stereo unspecified)	1.1	0.98	0	5	2%	i
Cc1ccccc1-n1nnnc1SCc1ncc(-c2ccccc2)o1	1.1	1	0	14	5%	i
CCn1c(SCC(=O)N2CCOCC2)nc2c(c1=O)SC(C)C2 (stereo unspecified)	1	1	0	18	2%	i
CC1CC(C)CN(CCCNC(=O)Cn2ncc3c(=O)oc4ccccc4c32)C1 (stereo unspecified)	0.57	0.99	10	7	18%	+
O=C(CSc1nnc(-c2cccnc2)n1-c1ccccc1)Nc1ccccn1	1	1	6	10	5%	i
Cc1ccc(CNc2ccc3c(c2)OCO3)c(C)c1	1.2	1.1	0	0	0%	i
Cc1nnc2sc(-c3ccc(NC(=O)CSc4ccc(Cl)cc4)cc3)nn12	1.6	1.1	4	5	4%	i
CCCCn1c(SCC(=O)c2ccc(OC)cc2OC)nc2cc(S(N)(=O)=O)ccc21	2.5*	1.1	4	10	14%	i
SMILES	Fluor 339 460	Abs 340nm	MK inhibit	PMK inhibit	NADH coupling	DPM-DC inhibit
CC1=C(C(=O)OCC2CCCO2)C(c2ccncc2)C2=C(CC(C)(C)CC2=O)N1 (stereo unspecified)	2.1*	1.1	2	0	1%	.
COc1cc(OC)c(Cl)cc1N	0.99	1	7	7	6%	i
CCOc1ccc(C2C=C(c3ccc(C)cc3)Nc3ncnn32)cc1 (stereo unspecified)	3.6*	1.1	12	8	10%	.
c1ccc(Cn2nnc3c(Nc4ccc5c(c4)OCO5)nc(C4CC4)nc32)cc1	3.7*	1.1	0	0	0%	.
CCCCOC(=O)Nc1cc(C(=O)OC)ccc1C(=O)OC	1.6	1.1	7	11	11%	i
O=C(Nc1c(C(=O)O)[nH]c2ccccc12)NC1CCCCC1	3.9*	1	6	6	6%	.
COCCN(CCOC)C(=O)c1c[nH]c2ccc(S(=O)(=O)N(C)c3ccc(F)cc3)cc2c1=O	2.3*	1	1	18	10%	i
O=C(CCN1C(=O)COc2ccccc21)NCc1cccs1	1.1	1	0	13	4%	i
O=C(c1cccn2c(=O)c3ccc(Cl)cc3nc12)N1CCN(Cc2ccc3c(c2)OCO3)CC1	4.9*	1.1	7	22	15%	.
O=C(COn1nnc2ccccc21)NCC1CCCCC1	1	1	0	11	4%	i
COc1ccccc1Oc1coc2cc(O)ccc2c1=O	4.8*	1.1	0	17	9%	.
O=C(NCc1ccccc1Cl)c1cnn2cccnc12	2.2*	1.1	8	9	10%	i
COc1ccc(-c2cn3cc(Cl)ccc3n2)cc1OC	4.8*	1.1	0	5	3%	.
Cc1ccc(CNc2nc3ccccc3n3nnnc23)cc1	2.4*	1.1	0	9	10%	i
CCc1ccc2[nH]cc(C(=O)N3CCCCCC3)c(=O)c2c1	1	1.1	5	10	6%	i
N#Cc1nn(-c2ccccc2)nc1N1CCCCC1	5*	1	0	12	6%	.
Cc1ccc(OCC(=O)Nc2ccc(O)c(C(=O)O)c2)cc1C	3.3*	1	9	6	8%	.
O=C(NCc1ccco1)c1cnn2c(C(F)F)cc(-c3ccccc3)nc12	2.1*	1.1	11	4	12%	i
Cc1nnc2sc(-c3ccc(-c4ccc(Cl)c(C(F)(F)F)c4)o3)nn12	3.7*	1.1	12	10	11%	.
C=CCn1c(SC2CCOC2=O)nc2scc(C3CC3)c2c1=O (stereo unspecified)	1.1	1	5	13	7%	i
COCCNC(=O)c1ccc2c(=O)n(CCOC)c(=O)[nH]c2c1	1.5	1	7	0	5%	i
Cc1ccc(-c2cn3cccnc3n2)cc1NC(=O)c1c(-c2ccccc2Cl)noc1C	5.2*	1	0	10	5%	.
